Screening data deposited in PubChem BioAssay by National Center for Advancing Translational Sciences (NCATS).
An excerpt weighted towards active compounds, which were near 12% of everything screened.
Shiga inhibitor: inhibitors of Shiga toxin in Vero cells. Vero cells, Shiga toxin protein synthesis inhibition reporter. inhibition, % at 38.7 µM. hit rate 9.2% among 290,000. AID 2315; in the data active = inhibition mostly above about 28%, no sharp cut-off; inactive = mostly below about 43%; also: 0% is about no effect
MARV entry inh: blocks Marburg virus binding to or entry into cells. Marburg virus pseudotyped entry inhibition, cell reporter. Potency, µM (doses to about 37.8 µM), inactives show top-dose activity change, negative = inhibition, usual class: inhibitors. hit rate 1.8% among 300,000. AID 540276; calls by dose curve; tested in HEK293 cells; also: potency is read from the fitted curve at half-maximal effect; % is scaled to controls: 0 for no effect and ±100 for the full control effect
Lassa entry inh: inhibitors of Lassa virus binding or cell entry. Lassa virus pseudotype entry inhibition, cell reporter. Potency, µM (top dose mostly 37.9 µM), without a hit: at the top dose activity change, negative = inhibition, usual class: inhibitors. hit rate 1.2% among 300,000. AID 540256; calls by dose curve; tested in HEK293 cells; also: potency is read from the fitted curve at half-maximal effect; % is scaled to controls: 0 for no effect and ±100 for the full control effect; nearly all actives have a fitted effect of over 50% in size
CHX counter: counter-screen for Shiga toxin inhibitors: cycloheximide protein synthesis inhibition; max response, %; hit rate 12% among 300,000; cell reporter, cycloheximide protein synthesis inhibition counterscreen; in the data active = max response mostly above about 13%, no sharp cut-off; inactive = mostly below about 14%; also: read at 38.3 µM for the half of the compounds with a filed dose; 0% is about no effect
An asterisk follows results filed as active; ? = inconclusive; . = not tested or not shown; + = active, no number; ! = not active in a repeat; [ ] = remark or other dose.

SMILES	Shiga inhibitor	MARV entry inh	Lassa entry inh	CHX counter
Brc1cccc(-c2nnc(CN3CCN(c4ccccn4)CC3)o2)c1	.	5%[46.1 µM]	2%[46.1 µM]	.
O=C(Nc1cccc([N+](=O)[O-])c1)c1cc2ccccc2cc1O	108*	.	.	49*
O=C(NCc1ccco1)C(c1cccs1)N(C(=O)C1COc2ccccc2O1)c1cccc(O)c1 (stereo not given)	16	-2%	-14%	12
Cc1ccc(NC(=O)C(C)Sc2nc3c(c(=O)[nH]2)CCCC3)cc1Cl (stereo not given)	.	-15%[46.1 µM]	-1%[46.1 µM]	.
CN1/C(=C\C=N\O)C(C)(C)c2ccccc21	50	-2%[46.1 µM]	?	-2
Cc1cc(N/C=C/C(=O)c2ccc(Br)cc2)no1	49*	4%	-6%	16*
CN(CC1COc2ccccc2O1)C(=O)c1cccc(S(=O)(=O)N2CCCC2)c1 (stereo not given)	.	-19%	6%	.
Cn1c(CNc2nc3ccccc3n2CCN2CCCCC2)nc2ccccc21	-5	2.8µM*	-6%	-4
COc1ccccc1CNC(=O)CCn1cnc2ccccc2c1=O	.	.	8%[46.1 µM]	.
COc1ccc(NC(=O)c2ccc3ccccc3c2)cc1	.	.	.	37*
COc1ccc(OC)c(S(=O)(=O)NCc2cn3cccc(C)c3n2)c1	-3	20%	6%	0
O=C(Nc1nc2ccccc2s1)c1ccccc1	91*	?	?	28*
CCc1ccccc1N=C1S/C(=C/c2ccccc2OCC(=O)N2CCOCC2)C(=O)N1C	5	-29%	15µM*	-1
O=C(Nc1ccccc1Cl)c1cccs1	104*	-22%	5%	27*
COc1cc(/C=C/C(=O)C2C(=O)C=C(C)OC2=O)cc(OC)c1O (stereo not given)	13	1%	-29%	-3
Cc1cc2ccccn2c1C(=O)Nc1ccccc1	68	?	?	23*
Cc1cccc(NC(=S)N/N=C/c2ccc3c(c2)OCO3)c1	+	?	?	49*
Clc1cccc(N/N=C/c2ccc(N3CCOCC3)s2)c1	18	17%	4%	23*
O=C(Nc1nc2ccccc2[nH]1)c1ccc(Cl)c([N+](=O)[O-])c1	116*	8%[46.1 µM]	-2%[46.1 µM]	37*
Cc1cccc(NC(=O)c2ccc(NCC3CCCO3)c([N+](=O)[O-])c2)c1 (stereo not given)	2	29%	4%	19*
O=C(NNC(=O)c1ccccc1Cl)c1ccccc1Cl	17	28%[46.1 µM]	3%	18*
COc1ccccc1-c1cc2nc(C)c(CCC(=O)NCCc3cccc(C)c3)c(C)n2n1	.	-26%[46.1 µM]	-12%[46.1 µM]	.
CC(=O)Nc1ccc(C2=NN(c3ccccc3)C(c3ccccc3)C2)cc1 (stereo not given)	47*	-22%[46.1 µM]	-14%[46.1 µM]	43*
CCc1ccc(-c2cc(C)no2)cc1S(=O)(=O)NCCCN1CCN(c2ccccc2)CC1	8	.	.	7
CCCC(=O)n1nc(-c2ccc(Cl)cc2)nc1SC	67*	?	-14%	23*
SMILES	Shiga inhibitor	MARV entry inh	Lassa entry inh	CHX counter
COc1ccc(C2CCCN2C(=S)Nc2cccc(Cl)c2C)cc1OC (stereo not given)	-10	?	-6%[46.1 µM]	2
O=C(C[n+]1ccccc1)N/N=C/c1cc(Br)cc(Br)c1O	-1	6%	-28%	-1
CCCn1nnc(NC(=O)c2ccccc2Br)n1	49*	10%	13%	19
CC(C)(C)c1cc(C(=O)NNc2cccc(Cl)c2)n(Cc2ccccc2)n1	46*	11µM*	?	20*
COCCCNC(=O)c1ccccc1Oc1ccccc1	12	1%[46.1 µM]	8%	-3
COc1ccc2[nH]c(C(=O)NCc3ccccc3)cc2c1	34	-17%[46.1 µM]	?	8
O=C(Nc1nnc(SCc2ccc(F)cc2)s1)c1cccnc1Cl	14	6%[46.1 µM]	-18%[46.1 µM]	18*
CCCC(=O)Nc1ccc(NC(=O)c2ccco2)c(OC)c1	+	?	?	28*
Nc1c(C(=O)Nc2cccc(F)c2)sc2nc(-c3cccs3)ccc12	.	?	12%[46.1 µM]	.
Cn1c(SCc2ccccc2Cl)nc2c([nH]c3ccccc32)c1=O	.	.	0%[46.1 µM]	.
COc1cccc(-c2csc(N3CCN(Cc4ccccc4)CC3)n2)c1	32	14%	9%	18*
Clc1ccc2oc(-c3ccccc3)nc2c1	107*	?	-2%	46*
O=C(Nc1cccnc1)c1cnn2cccnc12	24	15%	6%	0
CC(NC(=O)c1ccccc1F)C(=O)O (stereo not given)	-25	10%[46.1 µM]	-1%	-6
COC(OC)c1ccnc(-c2ccc(OC(=O)c3ccc(F)cc3)cc2)n1	24	?	5%[46.1 µM]	20
COc1ccccc1/C=C/c1ccc2cccc(O)c2n1	82*	?	-26%[46.1 µM]	40*
Cc1cc(C)c(C(=O)Nc2ccccc2)c(SCC(=O)Nc2ccc(Br)cc2C)n1	.	?	-18%[46.1 µM]	.
Cc1onc(-c2ccccc2)c1C(=O)OCCOc1ccccc1F	37	-26%[46.1 µM]	-28%	34*
